Hits are enriched below; roughly 4.9% of the tested compounds scored in any of these assays.
Beta apoptosis = beta cell apoptosis inhibition | INS-1E cytokine-induced death, ATP luminescence, 48 h; percent of positive-control rescue, neutral wells zero | protection from apoptosis, % (concentration not given with the values) | 0.8% of 300,000 active;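 active = Every replicate reaches about 75%, or at least half do and their mean reaches it too, limit read from the data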;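 also: higher means more ATP so stronger rescue from cytokine killing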
PP1 inh = PP1-alpha (human) inhibition in PP5 counter-screen | P62136 | purified PP1alpha, OMFP fluorescence | inhibition, % at 6.7 µM | AID 2235 | 0.9% of 320,000 active;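 active = inhibition above the mean inhibition of all tested compounds plus 3 SD, computed separately for each screening campaign, cut at about 15% in these data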
Mdm2 MdmX PPI = disrupts the human Mdm2-MdmX interaction; O15151+Q00987; SaOS-2 split-luciferase Mdm2/MdmX complementation, luminescence; inhibition, % at 8 µM; 3% of 330,000 active; AID 485346;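 active = inhibition of at least 50% at 8 µM in the primary screen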
Calb FLC = C. albicans growth modulation with fluconazole; AID 1979; growth inhibition, % (no concentration beside the values); C. albicans CaCi-2 (fluconazole-resistant clinical isolate) + fluconazole, Alamar Blue growth, 48 h; 0.57% of 300,000 active;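 active = growth inhibition above about 58% in most replicates, limit read from the data, passing the limit was not always enough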;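 also: all wells also contain fluconazole at 8 µg/ml as a sub-toxic cotreatment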
PP5 primary = inhibitors of human protein phosphatase 5 (PP5). P53041. purified PP5c, OMFP substrate fluorescence. inhibition, % at 6.7 µM. 0.18% of 320,000 active. AID 1987;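 active = inhibition above the campaign's mean inhibition across all tested compounds plus 3 SD, cut at about 9.5% in these data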
CSC inhib = blocks cancer stem cells | cancer stem cell-like cells viability, luminescence | inhibition, % at 7.5 µM | 1.1% of 300,000 active | AID 2717; in the data active = inhibition above about 75%; tested in HMLE shEcad cells
Numbers stand for hits; – = inactive; · = no result shown.

SMILES	Beta apoptosis	PP1 inh	Mdm2 MdmX PPI	Calb FLC	PP5 primary	CSC inhib
CN1C2CCC1/C(=C/c1ccccn1)C(=O)/C2=C\c1ccccn1	100	–	·	·	–	–
Cc1ccc(-n2c(-c3cccs3)nc3ccccc3c2=O)cc1	–	–	–	–	–	78
CCN1CCN(Cc2cc(C(C)(C)C)c(O)c(C(C)(C)C)c2)CC1	–	–	–	–	–	–
COC(=O)C1=C(c2cccc(OC)c2OC)C[C@@H]2CC[C@H]1N2C(=O)NCCO	–	–	–	–	–	–
Cn1c(=O)c2c(ncn2CCCl)n(C)c1=O	–	–	–	–	–	–
C[C@]12C=CC(=O)C=C1C=C[C@@H]1C2CC[C@]2(C)C(=O)CCC12 (stereo partly specified)	–	–	–	–	–	–
CCCCn1c(NC(=O)c2ccc(Br)o2)c(C(=O)OCC)c2nc3ccccc3nc21	–	–	–	·	13	–
CC(=NCCCN1CCOCC1)c1c(O)[nH]c(=O)[nH]c1=O	–	–	–	–	–	–
CC/C(=N\Nc1ccccc1)c1c(O)n(-c2ccc(OC)cc2)c(=O)[nH]c1=O	–	–	–	–	–	76
O=c1[nH]c(=O)n(CCC2=CCCCC2)c(O)c1/C=N/Nc1ccccc1	–	–	–	–	–	97
O=c1[nH]c(CN2CC=C(c3ccccc3)CC2)nc2scc(-c3ccccc3)c12	–	–	–	–	–	81
CC(C)c1ccc(N2C(=O)NC(=O)/C(=C/C=C/c3ccco3)C2=O)cc1	–	17	·	–	–	98
O=[N+]([O-])c1cc(Cl)c(O)c(-[n+]2c(-c3ccccc3)cc(-c3ccccc3)cc2-c2ccccc2)c1	–	–	–	–	–	–
Cc1ccc(N2C(=O)NC(=O)/C(=C/c3cnn(-c4ccc(C)cc4)c3)C2=O)cc1	85	–	–	–	–	–
c1ccc2c(CN3CCCCCC3)c[nH]c2c1	100	–	–	–	–	–
CCCCCCOc1ccc(CN2CCN(C)CC2)cc1	109	–	–	–	–	·
C[C@H]1O[C@@H](OC2CC[C@]3(C=O)[C@H]4CC[C@]5(C)[C@@H](C6=CC(=O)OC6)CC[C@]5(O)[C@@H]4CC[C@]3(O)C2)CC2OC(C)(C)OC21 (stereo partly specified)	–	–	·	–	–	101
c1ccc2c3c([nH]c2c1)C1(CCNCC1)NCC3	87	–	–	–	–	–
O=[N+]([O-])c1ccc(Cl)c(Cl)c1Cl	–	–	–	·	–	–
O=c1[nH]c(=O)n(CCC2=CCCCC2)c(O)c1C=NC1CCN(Cc2ccccc2)CC1	–	–	–	·	–	–
O=[N+]([O-])c1ccc(C[n+]2c(-c3ccccc3)cc(-c3ccccc3)cc2-c2ccccc2)cc1	–	–	–	107	–	–
CCc1ccc(N2C(=O)NC(=O)/C(=C\C=C\c3ccco3)C2=O)cc1	–	–	–	–	–	116
COc1cc2c3cc1Oc1cc(ccc1O)C[C@@H]1c4c(cc(OC)c(O)c4Oc4cccc(c4)C[C@@H]3N(C)CC2)CC[N+]1(C)C	–	–	–	·	–	–
O=C1CN=C(c2ccc(Br)cc2)c2c(sc3c2CCCC3)N1CCN1CCCCC1	–	–	–	–	–	–
Cc1cc(Cl)ccc1OCCCC(=O)NCc1cccs1	–	–	–	–	–	–
SMILES	Beta apoptosis	PP1 inh	Mdm2 MdmX PPI	Calb FLC	PP5 primary	CSC inhib
CC12CN3CN(C1)CC(C)(C3)C2=NO	–	–	–	–	–	–
C=CCC1C(=O)NC(=S)NC1=O	–	–	–	–	–	–
CC(=O)N1N=C(c2c(O)n(C)c(=O)n(C)c2=O)CC1c1ccccc1 (stereo unspecified)	–	–	–	–	–	–
CC1(C)C2([N+](=O)[O-])CN3CN(C2)CC1([N+](=O)[O-])C3	–	–	–	–	–	–
O=c1[nH]c(=O)n(Cc2ccc(F)cc2)c(O)c1/C=N/Nc1ccccc1	–	–	–	–	–	79
CCC(C)n1c(O)c(/C=N/Nc2ccccc2)c(=O)[nH]c1=S (stereo unspecified)	–	–	–	–	–	83
Cc1ccc(-c2cc(-c3ccc(C)cc3)[n+](-c3ccc(C(=O)[O-])cc3)c(-c3ccc(C)cc3)c2)cc1	98	–	–	–	–	–
CC(C)Nc1ccc(Nc2ccccc2)cc1	113	–	–	–	–	–
